From PubChem BioAssay
Mtb UGM inh = blocks M. tuberculosis UGM enzyme; inhibition, % at 10 µM; AID 504406; P9WIQ1; hit rate 0.06% among 320,000; purified UGM, fluorescence polarization probe displacement; in the data active means inhibition above about 10%, passing the limit was not always enough; inconclusive means no clear call, values can overlap the other calls
BioA inh = BioA (M. tuberculosis) enzyme inhibition | purified M. tuberculosis BioA enzyme, plate reader | inhibition, % at 9.99 µM | hit rate 0.096% among 360,000 | AID 602481; in the data active means inhibition above about 40%; inconclusive means no clear call, values can overlap the other calls
RecA intein inh = Mtb RecA intein splicing inhibition | hit rate 0.75% among 290,000 | P9WHJ3 | cell-free RecA intein splicing, fluorescence | inhibition, % (no concentration beside the values); in the data active means inhibition above about 30%; inconclusive means no clear call, values can overlap the other calls
TcdB inh = inhibitors of Clostridioides difficile toxin B glycohydrolase; hit rate 0.24% among 350,000; TcdB glycohydrolase enzymatic assay, plate reader; inhibition, % at 9.99 µM; in the data active means inhibition above about 10%
Rv3671c inh = inhibits the M. tuberculosis serine protease Rv3671c; P9WHR9; inhibition, % at 5.96 µM; AID 2606; hit rate 0.048% among 320,000; in the data active means inhibition above about 38%;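 further: extracellular domain of Rv3671c used as enzyme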
FadD28 binding = blocks FadD28 binding to the bisubstrate probe. inhibition, % at 12.5 µM. fluorescence polarization. AID 588549. hit rate 0.22% among 360,000; in the data active means inhibition above about 8.5%, passing the limit was not always enough; inconclusive means no clear call, values can overlap the other calls
Each line names hits and unclear results; the compound was inactive in the other large screens. In the library only some 0.9% were active in any assay of this set; here they are far more common.

O=C(c1ccccc1)[C@@H]1[C@@H](C(=O)c2ccc(F)cc2)[C@@]2(C(=O)Nc3ccccc32)[C@H]2c3ccccc3C=CN12	RecA intein inh 31
CN1CCc2cccc3c2[C@@H]1Cc1ccc(O)c(O)c1-3	none (no result: Mtb UGM inh, TcdB inh)
CCc1ccc(/C=C/C(=O)C2C(=O)c3ccccc3C2=O)cc1	RecA intein inh 33, FadD28 binding 13 (no result: BioA inh, TcdB inh)
COc1ccc(C2C(C#N)=C(N)SC(N)=C2C#N)cc1OC	BioA inh 42.6 (no result: TcdB inh)
COc1cc(/C=C2\C(C)=C(C#N)c3nc(N)c(C#N)c(C)c32)ccc1OCC(=O)O	none
Cc1ccc(-c2nc3ccc([N+](=O)[O-])cc3[nH]2)cc1	TcdB inh 12 (no result: BioA inh)
Cc1ccc(C(=O)N/N=C/c2ccc(-c3ccccc3[N+](=O)[O-])o2)cn1	RecA intein inh 61 (no result: BioA inh)
COc1ccc2c3c(n(C)c2c1)[C@H](CO)N(C)CC31CCN(C(=O)Nc2c(C)noc2C)CC1	none (no result: Mtb UGM inh, BioA inh, RecA intein inh, Rv3671c inh, FadD28 binding)
CCCCCCNC(=O)C(C#N)c1nc2ccccc2nc1N1CCOCC1 (stereo not given)	Mtb UGM inh 14 (no result: TcdB inh)
CO[C@@H]1CN(C)C(=O)c2ccc(NC(=O)C3CC3)cc2OC[C@H](C)N(Cc2nccs2)C[C@@H]1C	none (no result: Mtb UGM inh, RecA intein inh, Rv3671c inh, FadD28 binding)
C[C@@H]1CN([C@@H](C)CO)C(=O)Cc2cc(NC(=O)Nc3ccc(F)cc3)ccc2O[C@@H]1CN(C)Cc1ccc2c(c1)OCO2	none (no result: Mtb UGM inh, RecA intein inh, Rv3671c inh, FadD28 binding)
CC(=O)N1CCN(S(=O)(=O)c2cccc(C(=O)NNC(=O)Cn3nc(C)cc3C)c2)CC1	Mtb UGM inh 10 (no result: RecA intein inh, FadD28 binding)
CCOC(=O)c1nnn(-c2nonc2N)c1-c1ccc(F)cc1	TcdB inh 12
C[C@@H]1CN([C@@H](C)CO)S(=O)(=O)c2ccc(C#Cc3ccncc3)cc2O[C@H]1CN(C)C(=O)C1CC1	TcdB inh 11.2 (no result: Mtb UGM inh, RecA intein inh, Rv3671c inh, FadD28 binding)
Cc1onc(-c2ccccc2Cl)c1C(N)=O	none (no result: TcdB inh)
CO[C@@H]1CN(C)C(=O)c2ccc(NS(=O)(=O)c3cccc(F)c3)cc2OC[C@@H](C)NC[C@@H]1C	none (no result: Mtb UGM inh, BioA inh, RecA intein inh, Rv3671c inh, FadD28 binding)
Oc1ccccc1Oc1c(F)c(F)nc(N2CCCC2)c1F	FadD28 binding 20.8
O=[N+]([O-])c1ccc2nc(-c3ccc(Cl)cc3)[nH]c2c1	none (no result: BioA inh)
Cc1ccc(/C=C2/SC(=O)NC2=S)o1	FadD28 binding 16 (no result: Mtb UGM inh, RecA intein inh, TcdB inh, Rv3671c inh)
c1ccc(C2[C@H]3CN(Cc4cccnc4)[C@H](c4ccccc4)C34CC2(c2cccnc2)C4)cc1 (stereo not given in full)	RecA intein inh 37
COc1ccc(S(=O)(=O)Nc2ccc3c(c2)CC(=O)N([C@H](C)CO)C[C@@H](C)[C@H](CN(C)Cc2ccncc2)O3)cc1	none (no result: Mtb UGM inh, RecA intein inh, Rv3671c inh, FadD28 binding)
CCOc1ccccc1N1CCN(C2=C(NS(=O)(=O)c3cccs3)C(=O)c3ccccc3C2=O)CC1	FadD28 binding 14 (no result: TcdB inh)
CCOC(=O)c1nnn(-c2nonc2N)c1-c1ccc(Cl)cc1	none (no result: BioA inh)
C/C(=N\Nc1ccc([N+](=O)[O-])cc1)c1cccc(N)c1	TcdB inh 15
COc1ccccc1NS(=O)(=O)c1ccc(N/N=C/c2ccccc2OCC(=O)O)c([N+](=O)[O-])c1	FadD28 binding 19
Cc1cccc(NC(=O)NNC(=O)c2ccc3ccccc3c2O)c1	FadD28 binding 8.5 (no result: Rv3671c inh)
Nc1ccc2nc[nH]c2c1	RecA intein inh 49 (no result: BioA inh)
CCCNC(=O)[C@H]1[C@H](CO)[C@H]2Cn3c(ccc(C4=CCCC4)c3=O)[C@H]2N1C(=O)C1CC1	none (no result: Mtb UGM inh, RecA intein inh, Rv3671c inh, FadD28 binding)
Cc1cccc(-c2ccc([C@H]3[C@H](CO)N4C(=O)CN(C(=O)c5ccccc5)C[C@@H]34)cc2)c1	none (no result: Mtb UGM inh, BioA inh, RecA intein inh, Rv3671c inh, FadD28 binding)
C=CCSc1nnc(NC(=O)c2nc(SCC)ncc2Cl)s1	none (no result: BioA inh)
C[C@@H]1CCCCO[C@@H](CN(C)C(=O)c2ccccc2)[C@H](C)CN([C@H](C)CO)C(=O)c2cc(NC(=O)Nc3cccc4ccccc34)ccc2O1	none (no result: Mtb UGM inh, RecA intein inh, Rv3671c inh, FadD28 binding)
O=C(N/N=C/c1ccc(-c2ccc([N+](=O)[O-])cc2)o1)[C@H]1C[C@@H]1c1ccccc1	none (no result: BioA inh)
COc1ccc(C2C(C#N)=C(N)OC(C(C)(C)C)=C2C#N)cc1OC (stereo not given)	none (no result: TcdB inh)
Cc1n[nH]c(=O)c2c(NC(=O)CSc3nnc(-c4ccco4)n3C)oc(C)c12	Mtb UGM inh 46.9 (no result: RecA intein inh)
COc1ccc(NC(=O)N[C@H]2C=C[C@H](CC(=O)NCc3ccccn3)O[C@@H]2CO)cc1	none (no result: Mtb UGM inh, RecA intein inh, Rv3671c inh, FadD28 binding)
O=C(N/N=C/c1ccc(-c2ccccc2[N+](=O)[O-])o1)[C@H]1C[C@@H]1c1ccccc1	RecA intein inh 42 (no result: BioA inh)
O=C1Nc2ccccc2C1=Nc1ccccc1-c1ccccc1	TcdB inh 10 (no result: Mtb UGM inh, BioA inh, RecA intein inh, Rv3671c inh)
Cc1cc(C)nc(NC(N)=NCCc2ccccc2)n1	TcdB inh 10 (no result: Mtb UGM inh, RecA intein inh, Rv3671c inh)
COc1ccc2c3c(n(C)c2c1)[C@H](CO)N(CC1CCCCC1)CC31CCN(C(C)=O)CC1	none (no result: Mtb UGM inh, BioA inh, RecA intein inh, Rv3671c inh, FadD28 binding)
O=C1C=C(N2CC2)c2ccccc2C1=O	FadD28 binding 8.9 (no result: Mtb UGM inh, RecA intein inh, Rv3671c inh)
CC(=O)N1CCN(c2ccc(S(C)(=O)=O)cc2[N+](=O)[O-])CC1	TcdB inh 11
Cc1cc(C)c(S(=O)(=O)n2c([N+](=O)[O-])cnc2C)cc1C	Mtb UGM inh 10 (no result: BioA inh)
O=C(c1ccccc1)c1c[nH]c(C(=O)C(Cl)(Cl)Cl)c1	RecA intein inh 46.2 (no result: BioA inh)
COc1ccccc1C(=O)Nc1ccc2c(c1)OC[C@@H](C)N(C)C[C@H](C)[C@H](OC)CN(C)C2=O	none (no result: Mtb UGM inh, RecA intein inh, Rv3671c inh, FadD28 binding)
C[C@@H]1CN([C@H](C)CO)C(=O)c2cccc(NC(=O)Nc3ccc4c(c3)OCO4)c2O[C@@H]1CN(C)Cc1ccc(C(=O)Nc2ccccc2N)cc1	none (no result: Mtb UGM inh, RecA intein inh, Rv3671c inh, FadD28 binding)
CCCCC[C@H](O)/C=C/[C@@H]1[C@@H](C/C=C\CCCC(=O)OC)[C@@H](O)C[C@H]1O	RecA intein inh 41 (no result: TcdB inh)
Cc1cc(C)nc(NC(N)=NC(C)c2ccccc2)n1 (stereo not given)	none (no result: BioA inh, FadD28 binding)
CC1=NN(c2ccccc2)C(=O)C1/C=C1\C(=O)NC(=O)N(c2cc(C)cc(C)c2)C1=O (stereo not given)	none (no result: TcdB inh)
C[C@H](CO)N1C[C@H](C)[C@H](CN(C)Cc2ccc(C(F)(F)F)cc2)Oc2ccc(NC(=O)Cn3cnnn3)cc2C1=O	none (no result: Mtb UGM inh, RecA intein inh, Rv3671c inh, FadD28 binding)
CC(C)NC(=O)Nc1ccc2c(c1)C(=O)N([C@@H](C)CO)C[C@@H](C)[C@H](CN(C)CC1CCCCC1)O2	none (no result: Mtb UGM inh, RecA intein inh, Rv3671c inh, FadD28 binding)
O=C(NCC[C@H]1CC[C@@H](NC(=O)C2CCCC2)[C@@H](CO)O1)c1cnccn1	none (no result: Mtb UGM inh, RecA intein inh, Rv3671c inh, FadD28 binding)
C[C@@H]1CN([C@@H](C)CO)C(=O)c2cc(NC(=O)c3ccncc3)ccc2O[C@H]1CN(C)C(=O)Nc1ccc2c(c1)OCO2	none (no result: Mtb UGM inh, RecA intein inh, Rv3671c inh, FadD28 binding)
CC(=O)N(C)C[C@H]1Oc2cc(/C=C/c3ccccc3)ccc2S(=O)(=O)N([C@H](C)CO)C[C@H]1C	none (no result: Mtb UGM inh, RecA intein inh, Rv3671c inh, FadD28 binding)
C[C@H](O)C#Cc1cnc2c(c1)C(=O)N([C@H](C)CO)C[C@H](C)[C@@H](CN(C)Cc1cncnc1)O2	none (no result: Mtb UGM inh, RecA intein inh, TcdB inh, Rv3671c inh, FadD28 binding)
COc1ccc(/C=C(/C#N)c2cccnc2)cc1OC	BioA inh 58
CCCCCNC(=O)c1ccc2c(=O)[nH]c3c(C(=O)NCC4CCCO4)sc(=S)n3c2c1 (stereo not given)	FadD28 binding 17 (no result: RecA intein inh, TcdB inh)
COc1cc(NS(=O)(=O)c2ccc(C)cc2)c2ncccc2c1	none (no result: BioA inh, TcdB inh)
Cc1onc(-c2ccccc2)c1C(=O)N(Cc1ccco1)Cc1cccs1	TcdB inh 16 (no result: Mtb UGM inh, BioA inh, Rv3671c inh)
COc1ccc(C(O)(C(C)C)C(CN2CCOCC2)c2ccccc2)cc1 (stereo not given)	TcdB inh 21 (no result: Rv3671c inh)
O=C(NCCO)c1ccc2nc(-c3ccco3)c(-c3ccco3)nc2c1	FadD28 binding 12.9 (no result: TcdB inh)
CCCCC[C@H](O)/C=C/[C@@H]1[C@@H](C/C=C\CCCC(=O)O)[C@@H](O)C[C@H]1O	none
